D2 ag-1 – activates the human D2 dopamine receptor; 360,000 compounds, 0.084% hits; AID 624465; DiscoveRx PathHunter D2 beta-arrestin, luminescence, 90 min; 100% = 57 uM dopamine signal; P14416; activation, % (concentration not given with the values); in the data active = activation above about 40%
Target sequence (P14416 whole entry, looked up): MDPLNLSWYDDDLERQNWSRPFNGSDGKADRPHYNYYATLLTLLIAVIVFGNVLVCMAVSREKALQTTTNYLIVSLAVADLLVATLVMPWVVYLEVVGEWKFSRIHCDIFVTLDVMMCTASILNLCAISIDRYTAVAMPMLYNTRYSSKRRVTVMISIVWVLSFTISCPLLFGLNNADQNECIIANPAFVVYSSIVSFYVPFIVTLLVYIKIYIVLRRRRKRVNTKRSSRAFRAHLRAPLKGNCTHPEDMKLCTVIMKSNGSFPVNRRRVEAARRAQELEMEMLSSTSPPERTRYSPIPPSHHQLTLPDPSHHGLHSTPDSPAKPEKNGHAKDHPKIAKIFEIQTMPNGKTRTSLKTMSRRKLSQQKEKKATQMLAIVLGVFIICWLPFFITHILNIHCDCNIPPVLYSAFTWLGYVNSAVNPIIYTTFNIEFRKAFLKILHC
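Agonist mode: compounds alone added to overnight-plated D2 PathHunter cells for 90 min at 37 C, with 57 uM final dopamine (EC100) defining full response. Beta-arrestin recruitment detected by chemiluminescent reagent, read after 1 h at ambient temperature.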
D2 antagonist – antagonists of human D2 dopamine receptor; 340,000 compounds, 2% hits; HEK293 TREx D2 cells, calcium flux, dopamine EC80; AID 485344; P14416; inhibition, % at 10 µM; in the data active = inhibition above about 30%; inactive = below that, where a call was filed; also: 0% is about no effect
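Measurement of antagonist activity uses fluorescent calcium dye in inducible HEK293 T-REx D2 cells: 10 s baseline, compound addition with 180 s read, EC80 dopamine addition with a further 180 s read.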
D2 PAM-1 – potentiates the human D2 dopamine receptor allosterically; DiscoveRx D2 beta-arrestin cells, luminescence, 90 min; 100% = 57 uM dopamine signal; potentiation, % (test concentration not listed); 360,000 compounds, 0.23% hits; AID 624464; in the data active = potentiation above about 50%
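D2 cells co-treated with compound plus 50 nM dopamine (EC20) for 90 min at 37 deg C to detect potentiation. Beta-arrestin recruitment was read as enzyme-fragment luminescence after 1 h at ambient temperature. Full response was set by 57 uM dopamine.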
D2 ag-2 – D2 dopamine receptor (human) agonism; P14416; HEK293 T-REx D2 cells, calcium flux agonist mode; activation, % at 2 µM; 340,000 compounds, 0.53% hits; AID 485358;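 active = activation over 3 SD above normal in the single-dose calcium agonist read, cut at about 30% in these data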; also: 0% is about no effect
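Tetracycline-induced HEK293 T-REx cells with force-coupled D2 receptor, plated overnight at 30 C, loaded with no-wash calcium dye. After a 10 s baseline, compound was pin-added and calcium flux read kinetically for 180 s; calcium rises flagged agonists.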
D2 PAM-2 – D2 dopamine receptor (human) potentiation. P14416. HEK293 T-REx D2, calcium flux, EC20 dopamine potentiation. potentiation, % at 10 µM. 340,000 compounds, 0.34% hits. AID 485347;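 active = potentiation over 3 SD above the plate norm, cut at about 30% in these data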; also: 0% is about no effect
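Potentiation of an EC20 dopamine calcium response is measured in a force-coupled, tetracycline-inducible Hek293 Trex D2 line. Compound-only kinetic reads over 180 s flag agonists before dopamine addition.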
* hit, by the source's call; ? = inconclusive; / = no result given. Most compounds without a hit are left out; they make up all but 2.4% or so of the library.

SMILES	D2 ag-1	D2 antagonist	D2 PAM-1	D2 ag-2	D2 PAM-2
CCOC(=O)C1CCCCN1C(=O)c1ccc2nc(Cc3ccc(OC)cc3)oc2c1 (centres undefined)	?	-18	2	0	31*
CCCn1c2ccccc2c2cnn(CC(=O)N(Cc3ccccc3)C(C)C)c(=O)c21	/	/	/	26	5
COc1ccc2nc(SC(C)C(=O)NC3CCCC3)[nH]c2c1 (centres undefined)	1	-5	-7	0	9
COc1cccc(C(C(=O)NC2CCCC2)N(CCC(C)C)C(=O)CCC(=O)Nc2cc(C)on2)c1 (centres undefined)	-1	-18	-3	1	-3
CN(C)S(=O)(=O)c1cccc(C(=O)Nc2ccccc2)c1	6	47*	-4	0	3
COc1ccc(OCc2cccc(C(=O)O)c2)cc1	-1	35*	-9	1	3
CCOc1ccc(S(=O)(=O)c2cn(Cc3ccc(C)cc3)c3ccc(OC)cc3c2=O)cc1	/	/	/	-1	4
CC(=O)N1CCc2[nH]c3ccc(C)cc3c2C1	-2	7	-7	1	4
Cc1cc(/C(N)=N/OC(=O)c2cccc(Cl)c2)no1	5	50*	13	0	-1
CCn1cc(C(=O)N(C)c2ccc(C(C)C)cc2)c2cc(OC)c(OC)cc2c1=O	/	/	/	-1	9
Cc1ccc(OCCCCN2CCc3ccccc3C2)c(C)c1	0	76*	-8	1	-25
COc1ccc(CCNS(=O)(=O)c2ccc3c(c2)OCCO3)cc1OC	-1	2	-4	0	105*
O=C1CN(O)C=C2N=c3ccccc3=C2N1c1ccc([N+](=O)[O-])cc1	0	24	103*	1	16
CC(C)(O[C@@H]1O[C@H](CO)[C@@H](O)[C@H](O)[C@H]1O)[C@H]1Cc2cc3ccc(=O)oc3cc2O1	-4	-10	-5	1	-7
COc1ccc(/C=N/NC(=O)c2sccc2OCc2ccc(F)cc2)cc1OC	-2	37*	17	-1	-8
O=C(NCc1ccccc1)Nc1cccn(Cc2ccc(Cl)cc2)c1=O	-7	-25	-9	0	2
COc1cc(-c2cc(C(=O)Nc3c(Cl)cc(Cl)cc3Cl)c3ccccc3n2)cc(OC)c1OC	-5	5	-14	0	7
COc1ccc(NC(=O)CSc2nc(-c3ccc(C)cc3)cc(C(F)(F)F)c2C#N)cc1	0	/	-4	/	31*
ClCc1csc(-c2ccc(Cl)cc2)n1	-7	29	-10	0	-12
Cc1cccc(N(C(=O)c2sc(C)nc2C)C(C(=O)NCc2ccco2)c2ccccc2)c1 (centres undefined)	-3	45*	-5	0	1
NC(=O)c1cc[n+](Cc2ccc([N+](=O)[O-])cc2)cc1	1	39*	0	2	11
CCN(C(=O)COC(=O)c1cc(=O)[nH]c2ccccc12)c1c(N)n(Cc2ccccc2)c(=O)[nH]c1=O	-4	/	-4	/	/
COc1ccc(CN2C(=O)N(c3cccc(C)c3)C(=O)C2CC(=O)Nc2ccc(F)cc2)cc1OC (centres undefined)	/	/	/	-1	-21
COC(=O)C1Sc2[nH]c(=O)sc2C2c3ccccc3OC(=O)C12 (centres undefined)	2	-5	-9	0	23
COC(=O)C1Sc2[nH]c(=O)sc2C(c2ccc(Cl)cc2)C1C(=O)OC (centres undefined)	-3	38*	-2	-1	5
SMILES	D2 ag-1	D2 antagonist	D2 PAM-1	D2 ag-2	D2 PAM-2
Cc1cc(NC(=O)CSc2ccccc2)no1	-2	2	-22	-1	6
Cc1cccc(OCc2nnc(SCC(=O)NCC3CCCO3)n2C)c1 (centres undefined)	-1	7	-4	0	37*
CC1=C(CCN2CCN(C3CCCC3)C(CCO)C2)C(C)(C)CCC1 (centres undefined)	-1	-20	-14	-1	-29
COc1ccccc1/C=C/CN1CCC(Oc2cc(C(=O)NC3CC3)ccc2OC)CC1	-5	59*	1	-1	-20
CCCCNC(=O)CSc1nnc(-c2cccc(S(=O)(=O)N3CCOCC3)c2)o1	-2	10	0	-1	6
CCOc1ccccc1NC(=O)c1cc2cc(C)ccc2n1C	/	/	/	-1	4
c1ccc2c(c1)CCN(CCCNc1nc3ccccc3n3cnnc13)C2	-7	70*	-10	0	-26
Cc1ccc(/C(N)=N/OC(=O)c2ccco2)cc1	4	-2	56*	1	-7
O=C1NC(=Nc2ccc(Cl)cc2)/C(=C/c2ccco2)S1	-1	59*	-25	0	-22
Cc1ccc([C@@H]2CC(=O)[C@@H]3CN(S(=O)(=O)c4ccc(C)cc4)[C@H](c4ccccc4)C[C@@H]3N2S(=O)(=O)c2ccc(C)cc2)cc1	-6	/	-4	/	/
CNCc1c(OCc2ccc(F)cc2)ccc2ccccc12	-2	74*	-7	0	-15
COc1cc(C(=O)NCC(=O)NC(C)c2ccc(-n3ccnc3)cc2)cc(OC)c1OC (centres undefined)	4	-4	16	0	-3
CC(C)(O)C#Cc1ccc(CN2CCN(C3CCCCC3)C(CCO)C2)cc1 (centres undefined)	2	6	-2	0	0
NC(=O)CC(NC(=O)c1ccc(Cl)cc1)C(=O)NCCc1ccc(S(N)(=O)=O)cc1 (centres undefined)	10	10	-4	0	-5
O=C(Nc1cccc(C(F)(F)F)c1)c1cc(S(=O)(=O)N2CCCC2)c[nH]1	/	/	/	-1	14
CN(C)S(=O)(=O)c1cccc(NC(=O)CCSc2ccc(Cl)cc2)c1	-2	33*	-25	1	-20
CCOc1ccccc1NC(=O)CN1C(=O)COc2ccc(C)cc21	2	14	-2	1	1
O=C1c2ccccc2C(Nc2ccc(S(=O)(=O)N3CCCCCC3)cc2)N1c1ccccn1 (centres undefined)	-3	20	-7	-1	-9
O=C(CN1C(=O)NC(Cc2ccccc2)C1=O)Nc1ccc(F)c(Cl)c1 (centres undefined)	5	33*	-2	1	3
O=C(CN1C(=O)c2ccccc2C1=O)C(O)CN1C(=O)c2ccccc2C1=O (centres undefined)	3	/	2	/	/
CN1/C(=C\C(=O)C[n+]2ccc(C(=O)c3ccccc3)cc2)C(C)(C)c2ccccc21	6	15	53*	2	-3
COc1ccccc1CNCC(=O)Nc1cc(S(=O)(=O)N2CCCCC2)ccc1C	?	/	-8	/	/
CC1(OC(=O)C2CCCC2)C(=O)C=C2C=C(c3ccsc3)N(C3CCCC3)C=C2C1=O (centres undefined)	9	37*	21	-1	-3
O=C(O)CN1C(=O)NC2(CCOc3ccccc32)C1=O (centres undefined)	-2	-1	-10	1	-3
O=C1NC[C@@H](Cc2cccc3ccccc23)N(CC2(c3ccccc3)CC2)C1=O	-1	12	2	0	32*
O=C(CSc1nnc(NC(=O)c2c(F)cccc2F)s1)NCC1CCCO1 (centres undefined)	1	74*	9	1	-13
COc1ccc(C2CCc3cc(OC)c(OC)cc3C2NC=O)cc1OC (centres undefined)	-1	/	-1	/	/
